An excerpt weighted towards active compounds, which were near 4.6% of everything screened.
ADAM17 inh = inhibits human ADAM17 | P78536 | recombinant ADAM17, EDANS/DABCYL FRET peptide cleavage | inhibition, % at 6.95 µM | 0.83% of 370,000 active;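 active = inhibition above the mean of compounds lying between control limits plus 3 SD, set per campaign, cut at about 8.5% in these data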
KLK7 zymogen act = activates the human kallikrein-7 zymogen. P49862. 0.9% of 370,000 active. AID 652039. activation, % at 7 µM. purified proKLK7, EDANS-DABCYL substrate fluorescence; 100% is mature enzyme control, 0% vehicle;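 active = activation above the mean of all tested compounds plus 3 SD, computed per campaign excluding outliers beyond control limits, cut at about 13% in these data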
Target sequence (P49862 whole entry, looked up): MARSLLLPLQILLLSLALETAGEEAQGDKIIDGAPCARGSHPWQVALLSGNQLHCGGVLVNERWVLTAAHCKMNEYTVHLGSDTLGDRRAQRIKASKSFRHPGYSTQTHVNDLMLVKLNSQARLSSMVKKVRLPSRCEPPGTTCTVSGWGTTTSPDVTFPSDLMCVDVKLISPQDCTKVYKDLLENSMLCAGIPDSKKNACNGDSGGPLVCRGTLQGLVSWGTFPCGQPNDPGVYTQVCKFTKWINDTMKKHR
ADAM10 inh = ADAM10 inhibition, QFRET primary screen; inhibition, % at 7 µM; 0.62% of 370,000 active; recombinant ADAM10, EDANS/DABCYL FRET peptide cleavage, 3 h; AID 720582; O14672;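 active = inhibition above a per-campaign cutoff equal to the mean of compounds falling between control-based bounds plus 3 SD, cut at about 20% in these data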
FAS-TE inh = blocks the thioesterase domain of human fatty acid synthase; recombinant FAS-TE, OMFH fluorogenic substrate, fluorescence endpoint; inhibition, % at 15 µM; P49327; 0.67% of 360,000 active;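 active = compounds whose normalised, plate-corrected inhibition of enzyme fluorescence in the single-dose primary screen is 50% or more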
GRIN3A LBD mod = modulators (binders) of human NR3A ligand-binding domain | NR3A LBD differential scanning fluorimetry, Tm shift; 0% = protein alone, 100% = glycine-bound protein | Tm shift relative to glycine control, % at 25 µM | AID 1259313 | 2.5% of 340,000 active;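 active = melting temperature shift of at least 10% of the positive control shift, at one fixed dose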
ADAM10 confirm = human ADAM10 inhibition, confirmation | AID 743208 | inhibition, % at 6.95 µM | 1% of 2,100 active | ADAM10 QFRET peptide cleavage, EDANS fluorescence | shares compounds with ADAM10 inh;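 active = inhibition above about 20% chosen separately for each screening run, limit read from the data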
ADAM17 ctr = counter-screen for ADAM10 exosite inhibitors: inhibitors of human ADAM17; shares compounds with ADAM10 inh; ADAM17 QFRET peptide cleavage, EDANS fluorescence; AID 743214; inhibition, % at 6.95 µM; 0.5% of 2,100 active;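 active = mean triplicate inhibition above the solvent-only control wells' mean plus 3 SD, cut at about 12% in these data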
ADAM10 ctr = counter-screen for ADAM17 exosite inhibitors: inhibitors of human ADAM10. shares compounds with ADAM17 inh. recombinant ADAM10, EDANS/DABCYL FRET peptide cleavage, 3 h. inhibition, % at 6.95 µM. 47% of 2,900 active;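 active = mean inhibition over the triplicate runs exceeds the activity threshold set in the earlier primary screen, cut at about 20% in these data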
ADAM17 confirm = human ADAM17 inhibition, confirmation; shares compounds with ADAM17 inh; AID 743257; inhibition, % at 6.95 µM; 65% of 2,900 active; recombinant ADAM17, EDANS/DABCYL QFRET peptide cleavage;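 active = mean inhibition across replicates above the hit cutoff set in the primary screen, cut at about 8.5% in these data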
Large screens that a line does not name were inactive (follow-up assays come after a bar, where shown); ! = not confirmed by another sample.

COc1ccc(-c2csc(Nc3cc(C)ccn3)n2)cc1C	none
O=C(Nc1nc(-c2ccc(S(=O)(=O)N3CCOCC3)cc2)cs1)c1ccccc1	ADAM17 inh 11!, ADAM10 inh 21! | ADAM10 confirm inactive | ADAM17 ctr inactive | ADAM10 ctr inactive | ADAM17 confirm inactive
Clc1cccc(CNC2CCC23CCCCC3)c1 (stereo not given)	none (no result: KLK7 zymogen act, FAS-TE inh, GRIN3A LBD mod)
COc1ccc(OC[C@@H](O)CN2CCC(C(O)(c3ccccc3)c3ccccc3)CC2)cc1	none (no result: FAS-TE inh, GRIN3A LBD mod)
COc1ccc(C)cc1NS(=O)(=O)c1ccc(NC(=O)CN(c2cc([N+](=O)[O-])ccc2C)S(C)(=O)=O)cc1	ADAM17 inh 9.1, ADAM10 inh 23, GRIN3A LBD mod 20 | ADAM10 confirm inactive | ADAM17 ctr inactive
O=C(CNc1cccc(Br)c1)Nc1ccc(S(=O)(=O)N2CCCCC2)cc1	ADAM17 inh 16, ADAM10 inh 27 (no result: GRIN3A LBD mod) | ADAM10 confirm inactive | ADAM17 ctr inactive | ADAM10 ctr 32 | ADAM17 confirm 21
C=CCN(c1ccccc1OC)S(=O)(=O)c1cccc(C(=O)OCC(=O)c2c[nH]c3ccccc23)c1	ADAM17 inh 8.8, ADAM10 inh 23, GRIN3A LBD mod 29 | ADAM10 confirm inactive | ADAM17 ctr inactive | ADAM10 ctr 32 | ADAM17 confirm 19
Cc1ccc(NC(=O)C(OC(=O)c2ccc(NC(N)=O)cc2)c2ccccc2)cc1Cl (stereo not given)	ADAM17 inh 18.1, ADAM10 inh 31.8, GRIN3A LBD mod 26.0 | ADAM10 confirm inactive | ADAM17 ctr inactive | ADAM10 ctr inactive | ADAM17 confirm 9.7
COc1ccc(NC(=O)Nc2cc(C)cc(C)c2)cn1	none
CCC(=O)N1CCc2cc(Br)cc(S(=O)(=O)NCCN3CCCC3)c21	none
COc1ccccc1N(C)S(=O)(=O)c1ccc(C(=O)NNC(=O)c2ccccc2O)cc1	ADAM17 inh 9.0, ADAM10 inh 22 | ADAM10 confirm inactive | ADAM17 ctr inactive | ADAM10 ctr inactive | ADAM17 confirm 12
CC(C)C[C@H](NC(=O)c1[nH]cnc1C(=O)N[C@@H](C)C(=O)OC(C)(C)C)C(=O)OC(C)(C)C	ADAM17 inh 25, ADAM10 inh 40 | ADAM10 confirm inactive | ADAM17 ctr inactive | ADAM10 ctr 33 | ADAM17 confirm 19
COC(=O)c1sccc1NC(=O)CSc1ccccc1NS(=O)(=O)c1ccc(Br)cc1	ADAM17 inh 11, ADAM10 inh 21 | ADAM10 confirm inactive | ADAM17 ctr inactive | ADAM10 ctr inactive | ADAM17 confirm inactive
COc1ccc(C(=O)CC(Nc2ccc([N+](=O)[O-])cc2)c2ccc(Cl)cc2)cc1 (stereo not given)	ADAM17 inh 12.7, ADAM10 inh 22.0, GRIN3A LBD mod 11.0 | ADAM10 confirm inactive | ADAM17 ctr inactive | ADAM10 ctr 38.3 | ADAM17 confirm 17.7
Cc1ccc(NC(=O)CN(C)C(=O)c2cccnc2Nc2cccc(C(F)(F)F)c2)cc1	ADAM17 inh 13, ADAM10 inh 36, GRIN3A LBD mod 16 | ADAM10 confirm inactive | ADAM17 ctr inactive | ADAM10 ctr 52 | ADAM17 confirm 28
Cc1ccc(S(=O)(=O)N(C)CC(=O)NC2CC(C)(C)NC(C)(C)C2)cc1	none
O=C(CCN1C(=O)/C(=C/c2ccccc2F)SC1=S)NCCc1ccc(O)cc1	none
CC(C)Oc1ccc(C(=O)NC2(C(F)(F)F)NC(=O)N(CCCc3ccccc3)C2=O)cc1 (stereo not given)	ADAM17 inh 10.3, ADAM10 inh 25.3, GRIN3A LBD mod 14.4 | ADAM10 confirm inactive | ADAM17 ctr inactive | ADAM10 ctr 31.4 | ADAM17 confirm 17.7
Cc1csc(NC(=O)c2ccc(COc3cccc(F)c3)o2)n1	none (no result: FAS-TE inh, GRIN3A LBD mod)
N#CCC[C@H]1CC[C@]2(CCCN(C(=O)c3ccno3)C2)O1	none (no result: FAS-TE inh, GRIN3A LBD mod)
COc1ccc(-c2coc3cc(O)ccc3c2=O)cc1	none
N#Cc1cccc(NS(=O)(=O)c2ccc(S(=O)(=O)N3CCOCC3)cc2)c1	none
COC(=O)[C@]12C[C@H](CC(=O)NCc3ccc(OC)c(OC)c3)C(=O)N(Cc3ccc(Cl)cc3Cl)C1=C[C@H](C(C)(C)C)O[C@@H]2C	none (no result: FAS-TE inh, GRIN3A LBD mod)
O=C(Cc1ccc(Cl)cc1Cl)Nc1ccc(OC(F)F)c(Cl)c1	none
CC(C)(C)c1ccc(OCCC(=O)Nc2cccc(S(=O)(=O)N3CCCC3)c2)cc1	ADAM17 inh 8.9, ADAM10 inh 22 | ADAM10 confirm inactive | ADAM17 ctr inactive | ADAM10 ctr 37 | ADAM17 confirm 23
O=C(Nc1nccs1)c1ccc(Cl)c([N+](=O)[O-])c1	none
COc1ccc(NS(=O)(=O)c2ccc3oc(SCc4ccc(F)cc4)nc3c2)cc1	ADAM17 inh 11, ADAM10 inh 25, GRIN3A LBD mod 13 | ADAM10 confirm inactive | ADAM17 ctr inactive | ADAM10 ctr 22 | ADAM17 confirm 12
C[C@H]1C2CC(OC(=O)NCc3ccccc3)C(C2)[C@H]2CCCCN21 (stereo not given in full)	none (no result: FAS-TE inh, GRIN3A LBD mod)
O=C(CSc1nnc(-c2ccc(Cl)cc2)n1-c1ccccc1)NN=Cc1c[nH]c2ccccc12	ADAM17 inh 16, ADAM10 inh 29 (no result: FAS-TE inh, GRIN3A LBD mod) | ADAM10 confirm inactive | ADAM17 ctr inactive | ADAM10 ctr 42 | ADAM17 confirm 18
COc1cc(NC(=O)C2CCN(S(=O)(=O)c3cccc4nonc34)CC2)cc(OC)c1	ADAM10 inh 23 | ADAM10 confirm inactive | ADAM17 ctr inactive
COC(=O)c1ccc(N2CCC(c3cc(-c4ccc(OC)cc4)n[nH]3)CC2)c([N+](=O)[O-])c1	ADAM17 inh 12, ADAM10 inh 29 | ADAM10 confirm inactive | ADAM17 ctr inactive | ADAM10 ctr 35 | ADAM17 confirm 18
CCCc1ccc(Oc2cn[nH]c2-c2ccc(O)c(C)c2O)cc1	ADAM17 inh 14, ADAM10 inh 32 | ADAM10 confirm inactive | ADAM17 ctr inactive

Screens as filed in PubChem.
